We go through 39 molecules from PubChem BioAssay (NCI).

About 83,000 compounds went through this panel and 20% of them were active in at least one assay; those are over-represented in the sample as a whole.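 Single-concentration screen, 48 h exposure, 96-well plates. Endpoint: percent growth. Below 10 = active.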 Calls of active or inactive are those of the source.

This assay relates to MDA-MB-468 breast. As to the kind of experiment: NCI-60 one-dose screen, 48 h (100 = growth as untreated, 0 = no growth, -100 = all killed). The following applies: 10 µM unless noted.
As for `CC1=NNC(=O)C1CCC(=O)N/N=C(\C)c1ccc2ccccc2c1` (centres undefined), the growth is 119% (inactive).
In the case of `O=S(=O)(Nc1ccc(Cl)cc1Cl)c1ccc(-c2cnc(C3CC3)o2)cc1`, the growth is -34.2% (active).
The figure for `COc1ccc(-c2nc3sc(C)nn3c2-c2nc3cc(C)c(C)cc3[nH]2)cc1` is 113% (inactive); for `CN1CC=C(c2cc(NC(=O)Nc3ccc(Oc4ccnc(NC(=O)C5CC5)c4)c(F)c3)cc(C(F)(F)F)c2)CC1` it is -30.3% (active).
`CC(C)C1=NOC(=O)C1=Cc1cn(-c2ccccc2)nc1-c1ccccc1`: the growth is 97.2% (inactive).
On to `CCOC(=O)c1ccc(NC(=O)Nc2nncs2)cc1`, for which the growth was 12.5% (inactive).
For the molecule `CN1CCN(CCOc2ccc(-c3cnc4c(-c5ccc(F)cc5)cnn4c3)cc2)CC1`, the growth was 61.3% (inactive).
The figure for `O=C(/C=C/c1cc([N+](=O)[O-])ccc1Cl)c1ccccc1` is 57.6% (inactive).
The figure for `CCn1c(CSc2nc3ccccc3c(=O)n2CCc2ccccc2)n[nH]c1=S` is 85.6% (inactive).
In the case of `Cc1cc(Nc2nc(C(=O)Nc3ccccc3)nc3ccccc23)n[nH]1`, the growth is 68.9% (inactive).
The figure for `Cc1[nH]c(C(=O)Nc2ccccc2OC2CCNC2)c(Cl)c1Cl` (centres undefined) is 53.8% (inactive); for `CS(=O)(=O)c1ccc(-c2[nH]c3ccc(F)cc3c2/C=N/NC(N)=S)cc1` it is 8.01% (active); for `O=C(N/N=C/c1ccccc1Cl)C(=O)Nc1cccc(C(F)(F)F)c1` it is 89.1% (inactive).
As to `O=c1c2ccccc2c(Br)c(Br)c2ccccc12`, the growth was 8.15% (active).
The figure for `CCn1c(Cc2ccccc2Nc2c(Cl)cccc2Cl)nnc1SCC(=O)NN1C(=O)/C(=C/c2cc(OC)c(O)c(OC)c2)SC1=S` is -2.96% (active).
The figure for `Cc1ccc2c(C3C(C#N)=C(N)Oc4cc5ccccc5cc43)cc(=O)oc2c1` (centres undefined) is 30.3% (inactive); for `CCCCc1nc(Cl)c(CO)n1Cc1ccc(-c2ccccc2-c2nn[nH]n2)cc1` it is 96.4% (inactive).
The figure for `COC(=O)c1cc(Br)ccc1O` is 93% (inactive); for `CCCCCc1c(C)[nH]c(/C=C2\N=C(c3ccc[nH]3)C=C2Oc2ccccc2)c1C` it is -59.3% [100 µM] (active); for `Cc1cc(Nc2ccc(C)c(Cl)c2)n2nc(C(F)(F)F)nc2n1` it is 36.5% (inactive).
On to `COc1cc(C2CC(c3ccc(C)cc3)=NN2C(C)=O)ccc1Oc1ccnc2cc(Cl)ccc12` (centres undefined), for which the growth was 78.6% (inactive).
The figure for `Cc1cc(NCc2cc(Nc3ccnc4cc(Cl)ccc34)ccc2F)nc(Cl)n1` is -3.4% (active).
The figure for `COc1ccc(-c2cn(Cc3cc4ccccc4s3)nn2)cc1OCCN1CCCCC1` is 63.8% (inactive); for `Oc1cccc2oc(=S)[nH]c12` it is 105% (inactive); for `COc1cc(/C=N/Nc2ccnc3cc(Cl)ccc23)cc(OC)c1O` it is -72.1% (active).
For `O=c1oc2ccc(-c3ccc(F)cc3F)cc2c(=O)n1-c1ccc(Br)cc1F`, the growth is 47.3% (inactive).
For the molecule `Cn1cc(-c2csc(-c3cn(CCOC(N)=O)c4ccccc34)n2)c2cccnc21`, the growth was 16.2% (inactive).
The figure for `c1ccc(C(CC2=NCCCN2)c2ccccc2)cc1` is 102% (inactive); for `N#Cc1c(-c2ccccc2)nc(SCC(=O)N2CCN(c3ccccc3)CC2)[nH]c1=O` it is 106% (inactive).
The figure for `CC(=O)c1nc(Nc2ccc(C)cc2)sc1C` is 93.1% (inactive).
For the molecule `O=C(NNc1ccccc1)OCc1ccccc1`, the growth is 108% (inactive).
The figure for `CC1(C)CC[C@]23CC[C@]4(C)[C@H](CC[C@@H]5[C@@]6(C)C/C(=C/c7ccncc7)C(=O)C(C)(C)[C@@H]6CC[C@]54C)[C@H]2[C@H]1OC3=O` is 58.8% [100 µM] (inactive); for `CCC[S@](=O)c1ccc2nc(NC(=O)OC)[nH]c2c1` it is 94.1% (inactive); for `CCSc1ccc([C@@H]2[C@@H](N)C(=O)N2c2cc(OC)c(OC)c(OC)c2)cc1` it is 17% (inactive).
The figure for `ClC1=NC(Cl)C(Cl)=N/C1=N\c1ncn[nH]1` (centres undefined) is -61.6% (active).
The figure for `O=C(C1=Cc2cc3ccccc3n2Cc2cnnn21)c1ccc(F)cc1` is 99.4% (inactive); for `COc1cc(-c2nn(-c3cccc(NC(=O)c4ccc(N5CCOCC5)c(C(F)(F)F)c4)c3)cc2-c2ccncc2)ccc1Cl` it is -37.8% (active); for `O=C(O)c1ccc(-n2cc(CNc3ccc(Cl)cc3)c(-c3ccccc3)n2)cc1` it is 102% (inactive).
As to `COc1ccc(OC)c(/C=C/C(=O)N/N=C/c2ccc(Cl)cc2)c1`, the growth was -4.03% (active).
